# Laboratory results published in PubChem BioAssay (EPA / NIEHS).
# Activity calls are given as the source filed them. How the source made its calls: active means hit-call score of the fitted dose curve at least 0.9, where 1 is the maximum; inactive means score below 0.9.
# Columns and labels:
# [1] = read-out: Tissue plasminogen activator (tPA), PLAT (gene 5327); test: BSK_BE3C_tPA: BioMAP Diversity Plus: BE3C Assay for Tissue plasminogen activator (tPA) Biomarker Activity (AID 2283041); details: primary human bronchial epithelial cells; actives raise or lower the signal;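 on outcome: tPA level quantified by ELISA one day after compound addition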
# Outline: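 Primary human bronchial epithelial cells in the BE3C system, exposed to compound for 24 h. tPA was quantified by ELISA; DMSO served as baseline, with gain or loss of signal fitted. Cytotoxicity checked in parallel cultures by SRB total-protein staining.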
# [2] = read-out: Interleukin-8 (IL8), CXCL8 (gene 3576); test: BSK_CASM3C_IL8: BioMAP Diversity Plus: CASM3C Assay for Interleukin-8 (IL8) Biomarker Activity (AID 2283042); details: primary human coronary artery smooth muscle cells; actives raise or lower the signal;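 further: IL-8 protein level quantified by ELISA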
# [3] = read-out: Human Leukocyte Antigen - DR isotype (HLADR), HLA-DRA (gene 3122); test: BSK_CASM3C_HLADR: BioMAP Diversity Plus: CASM3C Assay for Human Leukocyte Antigen - DR isotype (HLADR) Biomarker Activity (AID 2283043); details: primary human coronary artery smooth muscle cells; actives raise or lower the signal;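 further: cell-surface HLA-DR protein level quantified by ELISA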
# [4] = read-out: Macrophage colony-stimulating factor (MCSF), CSF1 (gene 1435); test: BSK_CASM3C_MCSF: BioMAP Diversity Plus: CASM3C Assay for Macrophage colony-stimulating factor (MCSF) Biomarker Activity (AID 2283044); details: primary human coronary artery smooth muscle cells; actives raise or lower the signal;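 further: M-CSF protein amount quantified by ELISA after 24 h exposure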
# [5] = read-out: Low-density lipoprotein receptor (LDLR), LDLR (gene 3949); test: BSK_CASM3C_LDLR: BioMAP Diversity Plus: CASM3C Assay for Low-density lipoprotein receptor (LDLR) Biomarker Activity (AID 2283045); details: primary human coronary artery smooth muscle cells; actives raise or lower the signal;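 further: LDLR protein level on the cell surface quantified by ELISA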
# [6] = read-out: Monocyte Chemoattractant Protein-1 (MCP1), CCL2 (gene 6347); test: BSK_CASM3C_MCP1: BioMAP Diversity Plus: CASM3C Assay for Monocyte Chemoattractant Protein-1 (MCP1) Biomarker Activity (AID 2283046); details: primary human coronary artery smooth muscle cells; actives raise or lower the signal;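 further: MCP-1 level quantified by ELISA 24 h after dosing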
# [7] = BSK_CASM3C_Proliferation: Cell Proliferation Assessment in the BioMAP Diversity Plus: CASM3C Assay (AID 2283047); details: primary human coronary artery smooth muscle cells;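 further: sulforhodamine B total protein stain as relative cell number at 560 nm; sub-confluent cells exposed 48 h before staining; fitted both ways against DMSO so gain or loss of cell number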
# [8] = read-out: Monokine induced gamma interferon (MIG), CXCL9 (gene 4283); test: BSK_CASM3C_MIG: BioMAP Diversity Plus: CASM3C Assay for Monokine induced gamma interferon (MIG) Biomarker Activity (AID 2283048); details: primary human coronary artery smooth muscle cells; actives raise or lower the signal;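 further: MIG protein level measured by ELISA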
# [9] = read-out: serum amyloid A (SAA), SAA1 (gene 6288); test: BSK_CASM3C_SAA: BioMAP Diversity Plus: CASM3C Assay for serum amyloid A (SAA) Biomarker Activity (AID 2283049); details: primary human coronary artery smooth muscle cells; actives raise or lower the signal;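 further: SAA protein level quantified by ELISA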
# [10] = BSK_CASM3C_SRB: Viability Assessment in the BioMAP Diversity Plus: CASM3C Assay (AID 2283050); details: primary human coronary artery smooth muscle cells
# [11] = read-out: Thrombomodulin, THBD (gene 7056); test: BSK_CASM3C_Thrombomodulin: BioMAP Diversity Plus: CASM3C Assay for Thrombomodulin Biomarker Activity (AID 2283051); details: primary human coronary artery smooth muscle cells; actives raise or lower the signal;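 further: thrombomodulin protein level measured by ELISA 24 h after dosing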
# [12] = read-out: Tissue Factor, F3 (gene 2152); test: BSK_CASM3C_TissueFactor: BioMAP Diversity Plus: CASM3C Assay for Tissue Factor Biomarker Activity (AID 2283052); details: primary human coronary artery smooth muscle cells; actives raise or lower the signal;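 further: cell surface tissue factor protein level read by ELISA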
# [13] = read-out: Interferon-gamma inducible Protein 10 (IP10), CXCL10 (gene 3627); test: BSK_hDFCGF_IP10: BioMAP Diversity Plus: hDFCGF Assay for Interferon-gamma inducible Protein 10 (IP10) Biomarker Activity (AID 2283053); details: primary human foreskin fibroblasts; actives raise or lower the signal
# Outline: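 Primary human foreskin fibroblasts exposed to chemicals for 24 h. IP-10 measured by ELISA; changes fitted bidirectionally against DMSO baseline.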
# [14] = read-out: Urokinase-type plasminogen activator receptor (uPAR), PLAUR (gene 5329); test: BSK_CASM3C_uPAR: BioMAP Diversity Plus: CASM3C Assay for Urokinase-type plasminogen activator receptor (uPAR) Biomarker Activity (AID 2283054); details: primary human coronary artery smooth muscle cells; actives raise or lower the signal;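 further: cell-surface uPAR protein level quantified by ELISA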
# [15] = read-out: Vascular cell adhesion molecule 1 (VCAM1), VCAM1 (gene 7412); test: BSK_CASM3C_VCAM1: BioMAP Diversity Plus: CASM3C Assay for Vascular cell adhesion molecule 1 (VCAM1) Biomarker Activity (AID 2283055); details: primary human coronary artery smooth muscle cells; actives raise or lower the signal;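 further: VCAM-1 protein level quantified by ELISA on the cells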
# [16] = read-out: Collagen III, COL3A1 (gene 1281); test: BSK_hDFCGF_CollagenIII: BioMAP Diversity Plus: hDFCGF Assay for Collagen III Biomarker Activity (AID 2283056); details: primary human foreskin fibroblasts; actives raise or lower the signal
# Outline: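 Response relative to DMSO, fitted in both directions, reflects ELISA-measured collagen III in human primary skin fibroblasts 24 h after compound addition.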
# [17] = read-out: Epidermal growth factor receptor (EGFR), EGFR (gene 1956); test: BSK_hDFCGF_EGFR: BioMAP Diversity Plus: hDFCGF Assay for Epidermal growth factor receptor (EGFR) Biomarker Activity (AID 2283057); details: primary human foreskin fibroblasts; actives raise or lower the signal
# Outline: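 Primary human foreskin fibroblasts (hDFCGF system), sampled 24 h after dosing; EGFR quantified by ELISA. Bidirectional fit relative to DMSO baseline; SRB total-protein staining in parallel cultures for cytotoxicity.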
# [18] = read-out: Interleukin-8 (IL8), CXCL8 (gene 3576); test: BSK_hDFCGF_IL8: BioMAP Diversity Plus: hDFCGF Assay for Interleukin-8 (IL8) Biomarker Activity (AID 2283058); details: primary human foreskin fibroblasts; actives raise or lower the signal
# Outline: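 Fibroblast monolayers (human foreskin, hDFCGF) received test chemical for 24 h before ELISA detection of IL-8; either increases or decreases relative to DMSO count as activity.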
# [19] = BSK_hDFCGF_Proliferation: Cell Proliferation Assessment in the BioMAP Diversity Plus: hDFCGF Assay (AID 2283059); details: primary human foreskin fibroblasts;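 further: curves fitted for both rise and fall of signal versus DMSO baseline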
# Outline: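 Total protein read at 560 nm after 0.1% SRB staining of TCA-fixed human skin fibroblasts, […]. Activity is fitted in both directions relative to DMSO as baseline.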
# [20] = read-out: Macrophage colony-stimulating factor (MCSF), CSF1 (gene 1435); test: BSK_hDFCGF_MCSF: BioMAP Diversity Plus: hDFCGF Assay for Macrophage colony-stimulating factor (MCSF) Biomarker Activity (AID 2283060); details: primary human foreskin fibroblasts; actives raise or lower the signal
# Outline: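 fibroblasts (human foreskin, primary), 24 h post-dose; M-CSF by ELISA; bidirectional fit, DMSO = baseline.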
smiles,measurement,setting,value
CO[C@H]1/C=C/O[C@@]2(C)Oc3c(C)c(O)c4c(O)c(c(/C=N/N5CCN(C)CC5)c(O)c4c3C2=O)NC(=O)/C(C)=C\C=C\[C@H](C)[C@H](O)[C@@H](C)[C@@H](O)[C@@H](C)[C@H](OC(C)=O)[C@@H]1C,outcome,[1],inactive
same,outcome,[2],inactive
same,outcome,[3],inactive
same,outcome,[4],inactive
same,outcome,[5],inactive
same,outcome,[6],inactive
same,AC50,[7],4.51 µM (active)
same,outcome,[8],inactive
same,outcome,[9],inactive
same,outcome,[10],inactive
same,outcome,[11],inactive
same,outcome,[12],inactive
same,outcome,[13],inactive
same,outcome,[14],inactive
same,outcome,[15],inactive
same,outcome,[16],inactive
same,outcome,[17],inactive
same,outcome,[18],inactive
same,AC50,[19],19.4 µM (active)
same,outcome,[20],inactive
CCCCCCCCCCCC[N+](C)(C)C,AC50,[1],15 µM (active)
same,AC50,[2],29.1 µM (active)
same,AC50,[3],14 µM (active)
same,AC50,[4],16.2 µM (active)
same,AC50,[5],21.2 µM (active)
same,AC50,[6],27.1 µM (active)
same,AC50,[7],12.9 µM (active)
same,AC50,[8],33.3 µM (active)
same,AC50,[9],26 µM (active)
same,AC50,[10],27.6 µM (active)
same,outcome,[11],inactive
same,AC50,[12],4.09 µM (active)
same,AC50,[13],22.2 µM (active)
same,AC50,[14],19.9 µM (active)
same,AC50,[15],32.9 µM (active)
same,AC50,[16],2.57 µM (active)
same,outcome,[17],inactive
same,AC50,[18],29.9 µM (active)
same,AC50,[19],8.97 µM (active)
same,AC50,[20],11.9 µM (active)
